Our source for the binding signal values is publication PMC7862700, “An all-to-all approach to the identification of sequence-specific readers for epigenetic DNA modifications on cytosine”.

Assay in all cases: DAPPL (digital affinity profiling via proximity ligation, sequencing); 10 mM Tris-HCl pH 7.5, 50 mM NaCl, 1 mM DTT, 4% glycerol, room temperature, 30 min; GST-TFs on glutathione beads, 16-mer random dsDNA library, 0.1% formaldehyde crosslink after washing; high values mean tight binding
One assay concerns the target T1, FEV (Homo sapiens, UniProt Q99581 1-238).
T1 sequence: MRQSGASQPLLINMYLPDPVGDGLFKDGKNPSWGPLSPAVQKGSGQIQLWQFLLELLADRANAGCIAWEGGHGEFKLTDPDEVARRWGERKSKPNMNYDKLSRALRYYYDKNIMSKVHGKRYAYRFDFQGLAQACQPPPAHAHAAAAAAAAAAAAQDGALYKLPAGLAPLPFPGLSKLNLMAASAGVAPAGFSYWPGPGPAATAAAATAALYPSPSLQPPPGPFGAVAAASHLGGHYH
To be noted: protein: recombinant; tags: N-terminal GST; dsDNA, one strand shown. The method in brief: (§1)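 After expression in yeast as GST fusions, human transcription factors were bound to glutathione beads, DNA-barcoded and mixed with a tag-only sample. The pools were incubated with 200 nmole of a 16-mer random double-stranded DNA library in Tris/NaCl/DTT/glycerol buffer (30 min, room temperature), washed and crosslinked with 0.1% formaldehyde. Proximity ligation with BsaI/T4 ligase ran for 1 h at 37 °C, before PCR amplification and sequencing on an Illumina NextSeq500. Binding signal is a hexamer's read frequency for a factor divided by its frequency for the tag-only sample.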

A further assay addresses ETV5 (Homo sapiens, UniProt P41161 1-510). Particulars: protein: recombinant; tags: N-terminal GST; dsDNA, one strand shown. The method in brief: as §1
Another assay concerns the target HSF1 (Homo sapiens, UniProt Q00613 1-529). Particulars: protein: recombinant; tags: N-terminal GST; chain copies: 3; dsDNA, one strand shown. Summed up: as §1
Another assay has as its target T2, SPIC (Homo sapiens, UniProt Q8N5J4 1-248).
T2 sequence: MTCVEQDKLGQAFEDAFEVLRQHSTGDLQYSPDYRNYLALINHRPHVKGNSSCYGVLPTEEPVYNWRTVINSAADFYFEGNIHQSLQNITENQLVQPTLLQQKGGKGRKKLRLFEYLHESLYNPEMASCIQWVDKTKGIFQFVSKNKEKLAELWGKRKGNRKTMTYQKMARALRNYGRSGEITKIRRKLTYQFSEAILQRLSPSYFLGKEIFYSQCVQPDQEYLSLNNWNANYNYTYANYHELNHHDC
To be noted: protein: recombinant; tags: N-terminal GST; dsDNA, one strand shown. Summed up: as §1

Another assay has as its target ELF4 (Homo sapiens, UniProt Q99607 1-663). To be noted: protein: recombinant; tags: N-terminal GST; dsDNA, one strand shown. Summed up: as §1
The target in the next assay is T3, ELK4 (Homo sapiens, UniProt P28324-2 1-405).
T3 sequence: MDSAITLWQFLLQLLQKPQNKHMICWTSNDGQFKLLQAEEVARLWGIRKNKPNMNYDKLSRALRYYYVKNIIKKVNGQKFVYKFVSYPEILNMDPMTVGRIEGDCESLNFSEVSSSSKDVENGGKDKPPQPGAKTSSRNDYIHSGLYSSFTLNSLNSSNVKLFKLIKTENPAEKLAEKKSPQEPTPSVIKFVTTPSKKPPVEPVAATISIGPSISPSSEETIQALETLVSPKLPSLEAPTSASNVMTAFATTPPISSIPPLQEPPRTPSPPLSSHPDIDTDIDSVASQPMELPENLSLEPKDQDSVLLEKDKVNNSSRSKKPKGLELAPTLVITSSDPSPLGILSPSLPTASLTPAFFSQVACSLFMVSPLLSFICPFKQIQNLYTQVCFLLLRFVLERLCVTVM
Particulars: protein: recombinant; tags: N-terminal GST; dsDNA, one strand shown. Summed up: as §1

The next assay concerns the target T4, ETV2 (Homo sapiens, UniProt O00321 1-342).
T4 sequence: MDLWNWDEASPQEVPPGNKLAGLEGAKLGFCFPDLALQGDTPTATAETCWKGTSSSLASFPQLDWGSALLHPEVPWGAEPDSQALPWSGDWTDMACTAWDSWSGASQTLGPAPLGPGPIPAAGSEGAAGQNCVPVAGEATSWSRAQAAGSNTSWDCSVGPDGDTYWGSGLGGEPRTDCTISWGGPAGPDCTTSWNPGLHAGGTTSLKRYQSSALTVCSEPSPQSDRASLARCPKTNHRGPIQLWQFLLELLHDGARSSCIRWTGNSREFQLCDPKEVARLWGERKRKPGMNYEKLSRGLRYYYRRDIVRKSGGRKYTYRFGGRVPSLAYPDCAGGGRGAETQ
To be noted: protein: recombinant; tags: N-terminal GST; dsDNA, one strand shown. Summed up: as §1

In a further assay the target is T5, ELF3 (Homo sapiens, UniProt P78545 1-371).
T5 sequence: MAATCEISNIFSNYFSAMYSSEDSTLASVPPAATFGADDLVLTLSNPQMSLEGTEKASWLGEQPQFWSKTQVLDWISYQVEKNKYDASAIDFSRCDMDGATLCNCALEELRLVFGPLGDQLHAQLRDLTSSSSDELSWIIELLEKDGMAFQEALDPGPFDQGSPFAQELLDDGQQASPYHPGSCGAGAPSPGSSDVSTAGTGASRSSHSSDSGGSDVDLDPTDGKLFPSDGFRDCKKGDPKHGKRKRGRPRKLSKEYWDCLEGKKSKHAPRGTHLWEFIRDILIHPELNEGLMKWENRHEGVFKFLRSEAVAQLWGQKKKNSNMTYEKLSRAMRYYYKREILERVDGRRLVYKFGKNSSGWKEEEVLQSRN
Particulars: protein: recombinant; tags: N-terminal GST; dsDNA, one strand shown. The method in brief:
as §1

The target of a further assay is CRX (Homo sapiens, UniProt O43186 1-299). Particulars: protein: recombinant; tags: N-terminal GST; dsDNA, one strand shown. The method in brief:
as §1

The target of the next assay is ETV1 (Homo sapiens, UniProt P50549 1-477). Particulars: protein: recombinant; tags: N-terminal GST; dsDNA, one strand shown. Summed up:
as §1

The next assay has as its target T6, ERF (Homo sapiens, UniProt P50548 1-548).
T6 sequence: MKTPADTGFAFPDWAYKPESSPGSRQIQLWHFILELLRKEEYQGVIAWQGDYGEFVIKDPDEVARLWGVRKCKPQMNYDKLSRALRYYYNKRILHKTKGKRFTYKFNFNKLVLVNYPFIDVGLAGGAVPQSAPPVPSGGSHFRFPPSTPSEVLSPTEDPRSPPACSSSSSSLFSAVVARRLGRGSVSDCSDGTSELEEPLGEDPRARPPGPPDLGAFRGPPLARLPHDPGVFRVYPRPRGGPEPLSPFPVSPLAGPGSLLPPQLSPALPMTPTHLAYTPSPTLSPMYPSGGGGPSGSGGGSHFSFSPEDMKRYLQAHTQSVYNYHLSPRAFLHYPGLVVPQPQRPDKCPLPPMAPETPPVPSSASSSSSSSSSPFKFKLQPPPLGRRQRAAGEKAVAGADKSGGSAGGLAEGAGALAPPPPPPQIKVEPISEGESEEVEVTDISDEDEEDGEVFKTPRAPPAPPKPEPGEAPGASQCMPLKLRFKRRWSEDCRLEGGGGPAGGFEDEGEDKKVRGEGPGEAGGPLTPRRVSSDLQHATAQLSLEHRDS
To be noted: protein: recombinant; tags: N-terminal GST; dsDNA, one strand shown. Summed up:
as §1

A further assay deals with T7, ETV3L (Homo sapiens, UniProt Q6ZN32 1-361).
T7 sequence: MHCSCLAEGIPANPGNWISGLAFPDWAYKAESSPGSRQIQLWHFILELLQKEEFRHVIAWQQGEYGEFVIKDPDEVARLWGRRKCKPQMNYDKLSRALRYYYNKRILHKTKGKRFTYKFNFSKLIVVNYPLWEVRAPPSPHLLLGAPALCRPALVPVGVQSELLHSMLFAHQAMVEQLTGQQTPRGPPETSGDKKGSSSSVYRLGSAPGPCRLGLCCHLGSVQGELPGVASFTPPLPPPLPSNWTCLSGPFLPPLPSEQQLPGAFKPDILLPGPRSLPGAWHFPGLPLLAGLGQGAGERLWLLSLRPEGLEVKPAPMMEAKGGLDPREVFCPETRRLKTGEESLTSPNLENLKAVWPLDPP
To be noted: protein: recombinant; tags: N-terminal GST; dsDNA, one strand shown. Summed up: as §1

The target in a further assay is T8, ETS2 (Homo sapiens, UniProt P15036 1-469).
T8 sequence: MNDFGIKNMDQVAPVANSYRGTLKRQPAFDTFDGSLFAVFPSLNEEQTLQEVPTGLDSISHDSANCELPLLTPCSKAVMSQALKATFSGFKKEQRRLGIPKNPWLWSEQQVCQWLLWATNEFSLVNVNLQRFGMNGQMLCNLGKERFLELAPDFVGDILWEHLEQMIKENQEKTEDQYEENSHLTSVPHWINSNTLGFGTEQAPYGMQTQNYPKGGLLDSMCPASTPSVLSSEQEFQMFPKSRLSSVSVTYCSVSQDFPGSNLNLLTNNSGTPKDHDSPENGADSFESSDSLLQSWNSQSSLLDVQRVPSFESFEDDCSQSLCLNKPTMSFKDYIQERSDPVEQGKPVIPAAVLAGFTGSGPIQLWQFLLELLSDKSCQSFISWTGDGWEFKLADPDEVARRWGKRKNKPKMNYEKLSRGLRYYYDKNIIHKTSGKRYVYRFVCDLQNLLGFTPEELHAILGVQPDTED
Particulars: protein: recombinant; tags: N-terminal GST; dsDNA, one strand shown. The method in brief:
as §1

The next assay has as its target T9, SPDEF (Homo sapiens, UniProt O95238 1-335).
T9 sequence: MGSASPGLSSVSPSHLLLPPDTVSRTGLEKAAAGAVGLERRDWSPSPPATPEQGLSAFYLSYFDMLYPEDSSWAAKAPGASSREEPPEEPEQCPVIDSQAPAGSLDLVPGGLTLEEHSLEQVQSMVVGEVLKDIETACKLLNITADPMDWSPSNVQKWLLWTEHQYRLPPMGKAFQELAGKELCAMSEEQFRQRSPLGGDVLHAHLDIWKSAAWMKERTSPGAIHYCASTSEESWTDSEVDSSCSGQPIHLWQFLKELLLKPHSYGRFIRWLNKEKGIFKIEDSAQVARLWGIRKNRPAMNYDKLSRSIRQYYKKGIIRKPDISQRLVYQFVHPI
To be noted: protein: recombinant; tags: N-terminal GST; dsDNA, one strand shown. The method in brief:
as §1

The next assay addresses T10, ETV7 (Homo sapiens, UniProt Q9Y603 1-341).
T10 sequence: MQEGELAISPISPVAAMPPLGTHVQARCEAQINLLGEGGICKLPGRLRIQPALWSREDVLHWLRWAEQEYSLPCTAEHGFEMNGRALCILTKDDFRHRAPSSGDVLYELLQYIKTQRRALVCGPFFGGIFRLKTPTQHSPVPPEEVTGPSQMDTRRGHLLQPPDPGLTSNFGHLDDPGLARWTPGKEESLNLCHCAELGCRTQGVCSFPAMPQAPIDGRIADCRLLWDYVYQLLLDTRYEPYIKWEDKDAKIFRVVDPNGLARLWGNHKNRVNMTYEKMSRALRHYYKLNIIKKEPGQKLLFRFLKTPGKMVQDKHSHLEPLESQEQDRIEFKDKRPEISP
Particulars: protein: recombinant; tags: N-terminal GST; dsDNA, one strand shown. The method in brief: as §1

Another assay concerns the target T11, ELF5 (Homo sapiens, UniProt Q9UKW6-2 1-255).
T11 sequence: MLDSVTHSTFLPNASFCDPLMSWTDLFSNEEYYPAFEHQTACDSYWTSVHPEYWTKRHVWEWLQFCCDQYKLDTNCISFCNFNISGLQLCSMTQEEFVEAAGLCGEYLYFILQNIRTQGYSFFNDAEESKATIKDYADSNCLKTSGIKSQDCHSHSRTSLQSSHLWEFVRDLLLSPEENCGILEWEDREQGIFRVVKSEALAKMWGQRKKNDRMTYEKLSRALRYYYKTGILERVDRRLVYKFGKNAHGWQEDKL
To be noted: protein: recombinant; tags: N-terminal GST; dsDNA, one strand shown. The method in brief: as §1

A further assay deals with T12, ETV3 (Homo sapiens, UniProt P41162-2 1-143).
T12 sequence: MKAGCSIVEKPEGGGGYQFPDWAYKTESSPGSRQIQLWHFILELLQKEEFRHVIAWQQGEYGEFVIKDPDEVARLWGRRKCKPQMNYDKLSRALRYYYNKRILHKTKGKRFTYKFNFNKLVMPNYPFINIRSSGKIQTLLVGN
Particulars: protein: recombinant; tags: N-terminal GST; dsDNA, one strand shown. Summed up:
as §1

The target of the next assay is ETV6 (Homo sapiens, UniProt P41212 1-452). Particulars: protein: recombinant; tags: N-terminal GST; dsDNA, one strand shown. Summed up:
as §1

Sequence of ETV5 (P41161 whole entry): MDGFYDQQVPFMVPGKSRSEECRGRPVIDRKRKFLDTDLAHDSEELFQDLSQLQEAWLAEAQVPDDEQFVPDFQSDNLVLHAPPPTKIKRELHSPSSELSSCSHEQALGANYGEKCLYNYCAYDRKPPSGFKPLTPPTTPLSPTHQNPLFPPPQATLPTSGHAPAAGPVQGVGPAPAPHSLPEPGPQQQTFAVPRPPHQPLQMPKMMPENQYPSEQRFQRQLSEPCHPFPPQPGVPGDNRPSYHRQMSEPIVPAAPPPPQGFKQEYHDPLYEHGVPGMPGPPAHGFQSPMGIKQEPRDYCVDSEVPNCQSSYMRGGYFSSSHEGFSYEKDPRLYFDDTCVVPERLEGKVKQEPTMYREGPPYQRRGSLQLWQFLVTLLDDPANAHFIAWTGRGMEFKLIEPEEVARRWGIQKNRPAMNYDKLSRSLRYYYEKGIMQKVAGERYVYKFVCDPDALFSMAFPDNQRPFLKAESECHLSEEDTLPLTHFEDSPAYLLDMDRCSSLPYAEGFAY
Sequence of ETV6 (P41212 whole entry): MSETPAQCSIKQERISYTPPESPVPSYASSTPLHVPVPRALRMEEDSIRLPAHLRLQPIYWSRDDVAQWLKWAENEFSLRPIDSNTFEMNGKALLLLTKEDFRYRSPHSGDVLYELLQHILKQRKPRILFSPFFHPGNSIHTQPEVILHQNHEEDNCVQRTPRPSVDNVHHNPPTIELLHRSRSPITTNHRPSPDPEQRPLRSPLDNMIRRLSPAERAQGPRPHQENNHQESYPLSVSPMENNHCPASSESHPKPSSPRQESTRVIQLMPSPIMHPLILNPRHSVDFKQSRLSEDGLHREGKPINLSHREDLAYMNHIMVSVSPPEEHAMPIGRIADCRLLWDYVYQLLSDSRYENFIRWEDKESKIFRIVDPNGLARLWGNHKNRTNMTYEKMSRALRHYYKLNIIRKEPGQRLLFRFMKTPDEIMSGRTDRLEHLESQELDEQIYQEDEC
Sequence of ELF4 (Q99607 whole entry): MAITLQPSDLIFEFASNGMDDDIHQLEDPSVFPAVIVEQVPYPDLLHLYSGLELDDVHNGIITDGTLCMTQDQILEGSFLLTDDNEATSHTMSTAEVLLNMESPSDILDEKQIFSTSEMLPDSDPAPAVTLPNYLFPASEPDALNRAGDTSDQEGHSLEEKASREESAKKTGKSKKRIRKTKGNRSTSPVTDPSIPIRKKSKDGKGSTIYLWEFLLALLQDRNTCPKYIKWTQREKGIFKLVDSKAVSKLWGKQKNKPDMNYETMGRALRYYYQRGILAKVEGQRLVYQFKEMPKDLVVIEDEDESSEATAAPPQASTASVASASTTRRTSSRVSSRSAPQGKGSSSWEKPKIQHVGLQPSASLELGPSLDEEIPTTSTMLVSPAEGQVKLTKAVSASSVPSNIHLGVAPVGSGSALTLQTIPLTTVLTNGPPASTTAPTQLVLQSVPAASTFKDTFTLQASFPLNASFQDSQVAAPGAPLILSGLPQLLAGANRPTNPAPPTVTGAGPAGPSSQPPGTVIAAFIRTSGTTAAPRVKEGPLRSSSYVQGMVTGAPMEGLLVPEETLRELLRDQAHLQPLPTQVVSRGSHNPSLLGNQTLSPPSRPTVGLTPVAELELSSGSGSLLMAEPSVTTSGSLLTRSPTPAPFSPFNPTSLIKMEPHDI
Sequence of ETV1 (P50549 whole entry): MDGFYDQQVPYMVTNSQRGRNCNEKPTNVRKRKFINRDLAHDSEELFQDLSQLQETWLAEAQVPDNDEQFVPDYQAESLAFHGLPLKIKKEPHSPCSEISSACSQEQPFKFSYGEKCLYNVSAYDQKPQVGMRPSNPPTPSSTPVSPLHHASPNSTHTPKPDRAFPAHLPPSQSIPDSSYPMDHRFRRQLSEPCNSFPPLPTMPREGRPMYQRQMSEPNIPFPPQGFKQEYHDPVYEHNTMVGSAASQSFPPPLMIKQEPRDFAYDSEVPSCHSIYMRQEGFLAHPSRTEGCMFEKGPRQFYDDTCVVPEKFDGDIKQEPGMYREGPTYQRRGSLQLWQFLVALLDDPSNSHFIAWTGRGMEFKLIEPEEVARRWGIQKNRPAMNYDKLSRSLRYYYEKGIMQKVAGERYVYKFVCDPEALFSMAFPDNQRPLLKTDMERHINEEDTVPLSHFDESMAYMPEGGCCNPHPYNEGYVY
Sequence of HSF1 (Q00613 whole entry): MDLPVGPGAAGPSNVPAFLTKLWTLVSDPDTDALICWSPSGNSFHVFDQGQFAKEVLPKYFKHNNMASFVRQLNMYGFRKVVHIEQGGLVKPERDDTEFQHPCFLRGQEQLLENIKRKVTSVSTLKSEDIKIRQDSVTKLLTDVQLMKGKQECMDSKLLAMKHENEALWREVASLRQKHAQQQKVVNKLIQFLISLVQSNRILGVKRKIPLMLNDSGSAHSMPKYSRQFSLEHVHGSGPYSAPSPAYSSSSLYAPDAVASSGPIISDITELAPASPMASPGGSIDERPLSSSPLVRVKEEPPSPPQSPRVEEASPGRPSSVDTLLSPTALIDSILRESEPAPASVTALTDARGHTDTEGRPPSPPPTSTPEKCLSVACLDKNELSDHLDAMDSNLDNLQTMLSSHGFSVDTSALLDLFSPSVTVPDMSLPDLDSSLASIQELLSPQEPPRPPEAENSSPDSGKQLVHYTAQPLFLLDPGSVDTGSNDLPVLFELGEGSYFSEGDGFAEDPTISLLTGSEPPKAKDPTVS
Sequence of CRX (O43186 whole entry): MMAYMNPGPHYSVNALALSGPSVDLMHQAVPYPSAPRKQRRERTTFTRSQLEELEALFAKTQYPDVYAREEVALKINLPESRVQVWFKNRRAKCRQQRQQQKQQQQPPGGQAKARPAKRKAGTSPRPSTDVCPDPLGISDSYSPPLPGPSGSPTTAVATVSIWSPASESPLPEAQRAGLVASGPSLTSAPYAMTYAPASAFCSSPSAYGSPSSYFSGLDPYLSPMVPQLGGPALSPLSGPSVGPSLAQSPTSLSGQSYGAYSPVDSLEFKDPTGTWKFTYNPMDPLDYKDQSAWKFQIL

TATAGG: the binding signal in the assay with FEV is 1.15 fold enrichment (6-mer frequency, TF over GST control); with ETV5 it was 1.24 fold enrichment (6-mer frequency, TF over GST control); with HSF1 it was 1.2 fold enrichment (6-mer frequency, TF over GST control); in the assay with SPIC it was 1.34 fold enrichment (6-mer frequency, TF over GST control); with ELF4, 1.05 fold enrichment (6-mer frequency, TF over GST control); with ELK4 it was 1.14 fold enrichment (6-mer frequency, TF over GST control). In addition, the binding signal with ETV2 is 1.26 fold enrichment (6-mer frequency, TF over GST control); with ELF3, 1.19 fold enrichment (6-mer frequency, TF over GST control); with CRX it was 1.42 fold enrichment (6-mer frequency, TF over GST control); with ETV1, 1.13 fold enrichment (6-mer frequency, TF over GST control); with ERF, 1.18 fold enrichment (6-mer frequency, TF over GST control); with ETV3L it was 1.14 fold enrichment (6-mer frequency, TF over GST control). Also, the binding signal was 1.13 fold enrichment (6-mer frequency, TF over GST control) in the assay with ETS2; 1.19 fold enrichment (6-mer frequency, TF over GST control) with SPDEF; 1.22 fold enrichment (6-mer frequency, TF over GST control) with ETV7; 1.23 fold enrichment (6-mer frequency, TF over GST control) with ELF5; 1.17 fold enrichment (6-mer frequency, TF over GST control) in the assay with ETV3; 1.11 fold enrichment (6-mer frequency, TF over GST control) with ETV6.
